What all share (experiment): qHTS profiling for inhibitors of Plasmodium falciparum proliferation (AID 504749); also: nearly all actives have a fitted effect of over 60% in size
Holding throughout (settings): P. falciparum in erythrocytes, SYBR Green DNA, 72 h; series mostly up to 28.7 µM
(In general: qHTS replaces the single test concentration by a dilution series.)

Test [1] has as its system CP185. In outline:
(§1)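 Infected RBCs, 0.3% parasitemia/2.5% Hct final; cpd 72 h, 37 C, 5% CO2; lysis buffer with saponin/triton/SYBR Green I, o/n RT dark; FI 485/535; norm. to artemisinin (0.29 uM) and DMSO.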

For test [2], the system named is CP191. In outline: as §1
Test [3] deals with CP192. A digest of the protocol:
as §1

For test [4], the system named is CP194. In outline:
as §1

Test [5] relates to CP201. In outline:
as §1

Test [6] has as its system CP211. A digest of the protocol: as §1
For test [7], the system named is CP215. In outline: as §1
Test [8] has as its system CP217. A digest of the protocol: as §1
Test [9] concerns CP237. In outline:
as §1

In test [10] the test system is CP238. A digest of the protocol: as §1
Test [11] deals with CP247. In outline:
as §1

The subject of test [12] is CP250. A digest of the protocol: as §1
Test [13] relates to CP252. In outline:
as §1

Test [14] has as its system CP256. A digest of the protocol: as §1
Test [15] deals with CP260. In outline:
as §1

The test system of test [16] is CP262. A digest of the protocol: as §1
The test system of test [17] is CP265. In outline:
as §1

In test [18] the test system is CP266. In outline:
as §1

The test system of test [19] is CP268. A digest of the protocol:
as §1

In test [20] the test system is CP203. In outline:
as §1

This passage reports Potency results from PubChem BioAssay (NCATS).

Results filed as inconclusive are left out. Calls of active or inactive are those of the source. Calls follow the shape of the dose curve; as a rule, active = well fitted inhibition curve with a large enough effect; inconclusive = small, poorly fitted or top-dose-only effect; inactive = flat fitted curve, though single readings scatter.
Potency is read from the fitted curve at half-maximal effect.

For `CN1CCN(C(=O)O[C@H]2c3nccnc3C(=O)N2c2ccc(Cl)cn2)CC1`, the Potency result in test [1], in test [2], in test [3], in test [4], in test [5] and in test [6] was “inactive” throughout. Moreover, the Potency entry in test [7], in test [8], in test [9], in [10], in [11] and in [12] was “inactive” in each case. In addition, the Potency result in test [13], in [14], in [15], in test [16], in test [17] and in test [18] was “inactive” in each case. The Potency result in [19] was “inactive”.
As to `Nc1ccncc1`, the Potency result in test [1], in test [2], in test [3], in test [4], in [5] and in test [6] was “inactive” in each case. In addition, the Potency entry in test [7], in test [8], in test [9], in [10], in test [11] and in test [12] was “inactive” throughout. For the same compound, the Potency entry in test [13], in [14], in [15], in test [16], in [17] and in test [18] was “inactive” in each case. Besides, in test [19], the Potency result was “inactive”.
`C#CCOC(C(=O)OCCN(C)C)(c1ccccc1)c1ccccc1`: the Potency result in test [1], in test [2], in test [3], in test [4], in test [5] and in test [6] was “inactive” each time. In addition, the Potency entry in test [7], in test [8], in test [9], in test [10], in test [11] and in [12] was “inactive” each time. The Potency entry in [13], in test [14], in [15], in test [16], in test [17] and in test [18] was “inactive” in each case. In addition, the Potency result in test [19] was “inactive”.
As for `CC(=O)[C@H]1CC[C@H]2[C@@H]3CC[C@H]4C[C@H](O)CC[C@]4(C)[C@H]3C(=O)C[C@]12C`, the Potency result in test [1], in test [2], in [3], in [4], in test [5] and in [6] was “inactive” each time. Besides, the Potency result in [7], in test [8], in test [9], in [10], in test [11] and in test [12] was “inactive” each time. Also, the Potency entry in test [13], in test [14], in test [15], in test [16], in [17] and in test [18] was “inactive” throughout. Further, the Potency entry in test [19] is “inactive”.
With `CC[N+]1(C)CCCC(OC(=O)C(O)(c2ccccc2)c2ccccc2)C1` (stereo not drawn), the Potency entry in test [1], in test [2], in test [3], in test [4], in [5] and in [6] was “inactive” in each case. For the same compound, the Potency entry in [7], in test [8], in test [9], in test [10], in test [11] and in test [12] was “inactive” in each case. Moreover, the Potency entry in test [13], in test [14], in test [15], in test [16], in test [17] and in [18] was “inactive” in each case. In test [19], the Potency entry was “inactive”.
Consider `c1ccc2c(c1)OCC(C1=NCCN1)O2` (stereo not drawn), for which the Potency entry in test [1], in test [2], in test [3], in test [4], in test [5] and in test [6] was “inactive” in each case. Further, the Potency result in test [7], in test [8], in test [10], in test [12], in test [13] and in test [14] was “inactive” each time. For the same compound, the Potency result in test [16], in test [17], in test [18] and in test [19] was “inactive” each time.
For `NCC(CC(=O)O)c1ccc(Cl)cc1` (stereo not drawn), the Potency result in test [1], in test [2], in test [3], in test [4], in test [5] and in test [20] was “inactive” in each case. Also, the Potency entry in [6], in [7], in test [8], in test [9], in [10] and in test [11] was “inactive” each time. Further, the Potency entry in test [12], in test [13], in test [14], in test [15], in test [16] and in test [17] was “inactive” throughout. The Potency result in [18] and in [19] was “inactive” in each case.
`Oc1ccccc1-c1ccccc1`: the Potency result in [1], in test [2], in test [3], in test [4], in test [5] and in test [20] was “inactive” throughout. Besides, the Potency entry in [6], in test [7], in [8], in [9], in [10] and in test [11] was “inactive” in each case. Further, the Potency result in [12], in test [13], in test [14], in test [15], in [16] and in test [17] was “inactive” throughout. Besides, the Potency entry in test [18] and in [19] was “inactive” each time.
On to `Cc1ncc(CNC(=O)N(CCCl)N=O)c(N)n1`, for which the Potency result in test [1], in test [2], in test [3], in test [4], in test [5] and in [6] was “inactive” in each case. Moreover, the Potency entry in test [7], in test [8], in test [9], in test [10], in test [11] and in test [12] was “inactive” throughout. Further, the Potency entry in [13], in test [14], in test [15], in test [16], in test [17] and in test [18] was “inactive” throughout. The Potency entry in test [19] is “inactive”.
Turning to `CC(C)(C)CC(C)(C)c1ccc(O)cc1`, the Potency entry in test [1], in test [2], in test [3], in test [4], in test [5] and in test [20] was “inactive” in each case. The Potency entry in test [6], in test [7], in test [8], in test [9], in test [10] and in [12] was “inactive” throughout. The Potency entry in test [13], in [14], in test [15], in test [16], in [17] and in test [18] was “inactive” each time. For the same compound, the Potency result in test [19] was “inactive”. Further, the Potency in test [11] is 11.2 µM (active).
As for `NCC(O)c1ccc(O)cc1` (stereo not drawn), the Potency result in [1], in test [2], in test [3], in [4], in [5] and in test [20] was “inactive” each time. Also, the Potency result in test [6], in test [7], in test [8], in test [9], in [10] and in test [11] was “inactive” throughout. The Potency result in test [12], in [13], in test [14], in [15], in test [16] and in test [17] was “inactive” throughout. Moreover, the Potency entry in [19] was “inactive”.
Consider `OCCOc1ccccc1`, for which the Potency entry in [1], in [2], in test [3], in test [4], in [5] and in [6] was “inactive” each time. In addition, the Potency result in test [7], in [8], in test [9], in [10], in test [11] and in test [12] was “inactive” each time. Moreover, the Potency result in test [13], in [14], in test [15], in test [16], in test [17] and in test [18] was “inactive” each time. Besides, the Potency entry in [19] was “inactive”.
As to `c1ccc(C2CC2)c(OCC2=NCCN2)c1`, the Potency result in test [1], in test [2], in test [3], in [4], in [5] and in test [20] was “inactive” throughout. Further, the Potency result in test [6], in test [7], in test [8], in test [10], in test [12] and in test [13] was “inactive” throughout. The Potency result in test [14], in [15], in [17], in test [18] and in test [19] was “inactive” throughout.
Consider `Clc1ccc(COC(Cn2ccnc2)c2ccc(Cl)cc2Cl)cc1` (stereo not drawn), for which the Potency in test [1] is 8.91 µM (active); in test [2] it was 3.16 µM (active); in test [3], 6.01 µM (active); in test [4], 6.75 µM (active); in test [5], 15.1 µM (active); in test [6] it was 9.53 µM (active). Moreover, the Potency in test [7] is 4.78 µM (active); in test [8], 2.51 µM (active); in test [9] it was 1.26 µM (active); in test [10], 6.31 µM (active); in [11], 3.16 µM (active); in [12], 5.01 µM (active). Further, the Potency was 3.98 µM (active) in test [13]; 7.08 µM (active) in [14]; 2.51 µM (active) in test [15]; 4.78 µM (active) in test [16]; 2.51 µM (active) in [17]; 15.1 µM (active) in [19].
